What all share (experiment): DAPPL (digital affinity profiling via proximity ligation, sequencing); 10 mM Tris-HCl pH 7.5, 50 mM NaCl, 1 mM DTT, 4% glycerol, room temperature, 30 min; GST-TFs on glutathione beads, 16-mer random dsDNA library, 0.1% formaldehyde crosslink after washing; high values mean tight binding
One experiment deals with T1, FLI1 (Homo sapiens, UniProt Q01543 1-452).
T1 sequence: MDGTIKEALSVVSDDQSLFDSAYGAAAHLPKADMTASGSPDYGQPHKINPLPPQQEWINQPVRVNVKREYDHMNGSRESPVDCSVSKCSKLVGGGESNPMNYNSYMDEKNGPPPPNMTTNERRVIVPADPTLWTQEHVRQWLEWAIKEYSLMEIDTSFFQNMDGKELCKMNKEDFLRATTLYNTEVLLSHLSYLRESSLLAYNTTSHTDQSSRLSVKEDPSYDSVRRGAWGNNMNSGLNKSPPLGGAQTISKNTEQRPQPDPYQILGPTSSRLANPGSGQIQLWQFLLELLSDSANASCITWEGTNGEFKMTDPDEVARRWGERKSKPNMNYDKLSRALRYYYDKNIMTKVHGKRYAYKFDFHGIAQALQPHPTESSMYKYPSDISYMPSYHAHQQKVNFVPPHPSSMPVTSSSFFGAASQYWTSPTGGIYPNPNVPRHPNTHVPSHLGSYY
To be noted: protein: recombinant; tags: N-terminal GST; dsDNA, one strand shown. In outline: (§1)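 Pools were built from human transcription factors expressed in yeast as GST fusions, captured on glutathione beads and DNA-barcoded, along with a tag-only sample. Incubation with 200 nmole of a 16-mer random double-stranded DNA library lasted 30 min at room temperature in Tris/NaCl/DTT/glycerol buffer, and was followed by washing, 0.1% formaldehyde crosslinking, proximity ligation, PCR amplification and Illumina NextSeq500 sequencing. Binding signal is the quotient of each hexamer's read frequency for a factor and its frequency for the tag-only sample.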

For another experiment, the target named is T2, ELK1 (Homo sapiens, UniProt P19419 1-428).
T2 sequence: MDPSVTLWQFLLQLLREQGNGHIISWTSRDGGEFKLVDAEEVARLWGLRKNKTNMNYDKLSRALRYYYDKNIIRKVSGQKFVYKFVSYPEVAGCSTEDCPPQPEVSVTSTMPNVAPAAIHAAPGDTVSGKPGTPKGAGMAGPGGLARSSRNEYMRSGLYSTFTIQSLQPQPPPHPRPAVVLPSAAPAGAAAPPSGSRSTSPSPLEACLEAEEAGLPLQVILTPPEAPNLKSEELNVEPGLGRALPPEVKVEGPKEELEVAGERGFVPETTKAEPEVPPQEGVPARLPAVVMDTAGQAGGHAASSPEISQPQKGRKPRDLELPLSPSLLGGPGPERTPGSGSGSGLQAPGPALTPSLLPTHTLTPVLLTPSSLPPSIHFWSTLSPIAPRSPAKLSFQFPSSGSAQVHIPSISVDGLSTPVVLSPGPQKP
The conditions noted are these: protein: recombinant; tags: N-terminal GST; dsDNA, one strand shown. The essentials: as §1

Another experiment has as its target T3, GABPA (Homo sapiens, UniProt Q06546 1-454).
T3 sequence: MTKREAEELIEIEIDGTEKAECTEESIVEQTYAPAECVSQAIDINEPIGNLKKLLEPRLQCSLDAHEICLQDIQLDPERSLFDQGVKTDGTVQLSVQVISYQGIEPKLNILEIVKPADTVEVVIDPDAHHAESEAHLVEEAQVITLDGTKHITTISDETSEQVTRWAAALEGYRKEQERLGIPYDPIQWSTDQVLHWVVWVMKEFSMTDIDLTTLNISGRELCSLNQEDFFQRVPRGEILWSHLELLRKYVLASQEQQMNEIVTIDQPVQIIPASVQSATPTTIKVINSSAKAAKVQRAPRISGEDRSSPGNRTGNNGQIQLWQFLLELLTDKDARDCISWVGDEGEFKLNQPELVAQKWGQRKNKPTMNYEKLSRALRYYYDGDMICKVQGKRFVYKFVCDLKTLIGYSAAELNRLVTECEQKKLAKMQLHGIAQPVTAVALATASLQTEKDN
The conditions noted are these: protein: recombinant; tags: N-terminal GST; dsDNA, one strand shown. In outline:
as §1

Another experiment addresses T4, ERG (Homo sapiens, UniProt P11308 1-479).
T4 sequence: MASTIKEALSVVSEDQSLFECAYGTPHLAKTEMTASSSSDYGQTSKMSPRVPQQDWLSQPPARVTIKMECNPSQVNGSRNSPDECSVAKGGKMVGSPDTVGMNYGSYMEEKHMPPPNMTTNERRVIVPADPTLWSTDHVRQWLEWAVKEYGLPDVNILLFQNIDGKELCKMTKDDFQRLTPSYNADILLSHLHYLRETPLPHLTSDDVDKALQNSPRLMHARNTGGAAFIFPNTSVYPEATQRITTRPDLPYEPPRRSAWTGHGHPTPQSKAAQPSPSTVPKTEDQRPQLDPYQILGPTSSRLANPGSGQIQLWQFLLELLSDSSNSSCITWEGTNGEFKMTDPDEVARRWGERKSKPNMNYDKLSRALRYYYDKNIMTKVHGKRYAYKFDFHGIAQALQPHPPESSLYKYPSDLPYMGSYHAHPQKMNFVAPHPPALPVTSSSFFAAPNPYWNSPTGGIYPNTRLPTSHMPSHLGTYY
To be noted: protein: recombinant; tags: N-terminal GST; dsDNA, one strand shown. The essentials:
as §1

The next experiment addresses ELF1 (Homo sapiens, UniProt P32519 1-619). To be noted: protein: recombinant; tags: N-terminal GST; dsDNA, one strand shown. The essentials: as §1
A further experiment concerns the target T5, EHF (Homo sapiens, UniProt Q9NZC4 1-300).
T5 sequence: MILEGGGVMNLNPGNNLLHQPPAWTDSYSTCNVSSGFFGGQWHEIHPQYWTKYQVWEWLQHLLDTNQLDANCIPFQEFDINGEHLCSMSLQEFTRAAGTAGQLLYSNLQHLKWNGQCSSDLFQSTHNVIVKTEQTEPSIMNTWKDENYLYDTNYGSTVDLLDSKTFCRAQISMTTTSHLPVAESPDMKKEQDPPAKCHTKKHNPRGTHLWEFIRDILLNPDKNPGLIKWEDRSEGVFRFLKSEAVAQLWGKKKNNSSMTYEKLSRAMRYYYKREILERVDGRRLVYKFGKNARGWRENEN
The conditions noted are these: protein: recombinant; tags: N-terminal GST; dsDNA, one strand shown. In outline: as §1

In a further experiment the target is SPI1 (Homo sapiens, UniProt P17947 1-270). The conditions noted are these: protein: recombinant; tags: N-terminal GST; dsDNA, one strand shown. In outline: as §1
The target in a further experiment is SPIB (Homo sapiens, UniProt Q01892 1-262). To be noted: protein: recombinant; tags: N-terminal GST; dsDNA, one strand shown. In outline:
as §1

In the next experiment the target is T6, ELK3 (Homo sapiens, UniProt P41970 1-407).
T6 sequence: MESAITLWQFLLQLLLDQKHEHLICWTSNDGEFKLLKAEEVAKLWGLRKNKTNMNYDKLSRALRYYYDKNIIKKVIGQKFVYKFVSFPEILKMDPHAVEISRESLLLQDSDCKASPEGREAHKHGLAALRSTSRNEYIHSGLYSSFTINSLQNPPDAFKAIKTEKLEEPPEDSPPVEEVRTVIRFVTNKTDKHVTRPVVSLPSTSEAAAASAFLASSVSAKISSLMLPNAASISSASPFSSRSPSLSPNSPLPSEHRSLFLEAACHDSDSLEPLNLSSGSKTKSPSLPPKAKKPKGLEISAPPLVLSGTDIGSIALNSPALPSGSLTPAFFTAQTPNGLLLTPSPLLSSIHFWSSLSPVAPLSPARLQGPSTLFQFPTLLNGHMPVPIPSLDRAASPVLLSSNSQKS
To be noted: protein: recombinant; tags: N-terminal GST; dsDNA, one strand shown. In outline:
as §1

The next experiment concerns the target T7, FEV (Homo sapiens, UniProt Q99581 1-238).
T7 sequence: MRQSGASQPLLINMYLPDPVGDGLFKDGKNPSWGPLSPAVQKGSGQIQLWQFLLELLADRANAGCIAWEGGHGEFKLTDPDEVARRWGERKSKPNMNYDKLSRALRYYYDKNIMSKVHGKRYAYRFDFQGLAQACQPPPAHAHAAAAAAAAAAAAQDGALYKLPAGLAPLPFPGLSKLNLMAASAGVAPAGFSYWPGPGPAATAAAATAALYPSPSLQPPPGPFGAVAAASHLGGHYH
The conditions noted are these: protein: recombinant; tags: N-terminal GST; dsDNA, one strand shown. In outline: as §1

The target of the next experiment is ETV5 (Homo sapiens, UniProt P41161 1-510). To be noted: protein: recombinant; tags: N-terminal GST; dsDNA, one strand shown. The essentials: as §1
The target of a further experiment is HSF1 (Homo sapiens, UniProt Q00613 1-529). The conditions noted are these: protein: recombinant; tags: N-terminal GST; chain copies: 3; dsDNA, one strand shown. The essentials:
as §1

The next experiment concerns the target T8, SPIC (Homo sapiens, UniProt Q8N5J4 1-248).
T8 sequence: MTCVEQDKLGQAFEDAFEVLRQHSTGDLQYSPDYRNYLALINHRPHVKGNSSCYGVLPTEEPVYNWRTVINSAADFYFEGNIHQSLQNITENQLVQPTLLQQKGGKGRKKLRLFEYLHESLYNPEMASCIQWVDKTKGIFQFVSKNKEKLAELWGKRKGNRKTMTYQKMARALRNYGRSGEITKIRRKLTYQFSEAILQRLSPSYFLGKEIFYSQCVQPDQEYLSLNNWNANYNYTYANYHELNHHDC
To be noted: protein: recombinant; tags: N-terminal GST; dsDNA, one strand shown. In outline:
as §1

The next experiment concerns the target ELF4 (Homo sapiens, UniProt Q99607 1-663). To be noted: protein: recombinant; tags: N-terminal GST; dsDNA, one strand shown. In outline: as §1
The target of the next experiment is T9, ELK4 (Homo sapiens, UniProt P28324-2 1-405).
T9 sequence: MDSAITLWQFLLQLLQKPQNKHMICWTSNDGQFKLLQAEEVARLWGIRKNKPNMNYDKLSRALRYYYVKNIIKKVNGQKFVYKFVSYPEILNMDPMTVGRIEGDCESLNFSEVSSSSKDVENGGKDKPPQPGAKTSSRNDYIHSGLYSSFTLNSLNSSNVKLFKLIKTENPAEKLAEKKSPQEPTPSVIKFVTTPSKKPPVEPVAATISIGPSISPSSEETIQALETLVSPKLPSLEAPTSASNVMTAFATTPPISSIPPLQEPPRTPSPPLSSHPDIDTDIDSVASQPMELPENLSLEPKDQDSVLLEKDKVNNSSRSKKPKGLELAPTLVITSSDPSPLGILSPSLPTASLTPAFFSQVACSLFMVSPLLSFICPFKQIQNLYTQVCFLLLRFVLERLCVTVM
To be noted: protein: recombinant; tags: N-terminal GST; dsDNA, one strand shown. In outline: as §1

The target in the next experiment is T10, ETV2 (Homo sapiens, UniProt O00321 1-342).
T10 sequence: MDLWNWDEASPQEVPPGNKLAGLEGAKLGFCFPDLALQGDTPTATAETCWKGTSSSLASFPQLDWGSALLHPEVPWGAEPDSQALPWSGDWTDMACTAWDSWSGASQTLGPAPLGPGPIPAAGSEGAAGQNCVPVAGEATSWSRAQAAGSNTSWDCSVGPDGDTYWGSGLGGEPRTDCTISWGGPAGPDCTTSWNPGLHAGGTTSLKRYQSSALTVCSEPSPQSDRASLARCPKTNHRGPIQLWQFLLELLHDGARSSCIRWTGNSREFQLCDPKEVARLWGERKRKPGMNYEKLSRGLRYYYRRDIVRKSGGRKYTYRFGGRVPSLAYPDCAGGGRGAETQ
To be noted: protein: recombinant; tags: N-terminal GST; dsDNA, one strand shown. The essentials:
as §1

A further experiment has as its target T11, ELF3 (Homo sapiens, UniProt P78545 1-371).
T11 sequence: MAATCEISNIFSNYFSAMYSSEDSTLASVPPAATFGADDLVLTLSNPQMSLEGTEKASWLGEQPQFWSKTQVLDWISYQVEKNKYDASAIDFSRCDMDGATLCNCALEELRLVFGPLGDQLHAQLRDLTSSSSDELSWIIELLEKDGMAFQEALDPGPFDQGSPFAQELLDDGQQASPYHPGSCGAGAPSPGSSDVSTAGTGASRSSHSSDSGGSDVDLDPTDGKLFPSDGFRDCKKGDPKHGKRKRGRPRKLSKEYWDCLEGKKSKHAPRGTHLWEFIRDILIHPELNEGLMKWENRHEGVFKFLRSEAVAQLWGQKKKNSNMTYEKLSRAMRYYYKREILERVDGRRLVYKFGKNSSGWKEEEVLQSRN
To be noted: protein: recombinant; tags: N-terminal GST; dsDNA, one strand shown. The essentials:
as §1

The target in another experiment is ETV1 (Homo sapiens, UniProt P50549 1-477). The conditions noted are these: protein: recombinant; tags: N-terminal GST; dsDNA, one strand shown. In outline: as §1

The values that follow come from article PMC7862700, “An all-to-all approach to the identification of sequence-specific readers for epigenetic DNA modifications on cytosine”.

ELF4, sequence (Q99607 whole entry): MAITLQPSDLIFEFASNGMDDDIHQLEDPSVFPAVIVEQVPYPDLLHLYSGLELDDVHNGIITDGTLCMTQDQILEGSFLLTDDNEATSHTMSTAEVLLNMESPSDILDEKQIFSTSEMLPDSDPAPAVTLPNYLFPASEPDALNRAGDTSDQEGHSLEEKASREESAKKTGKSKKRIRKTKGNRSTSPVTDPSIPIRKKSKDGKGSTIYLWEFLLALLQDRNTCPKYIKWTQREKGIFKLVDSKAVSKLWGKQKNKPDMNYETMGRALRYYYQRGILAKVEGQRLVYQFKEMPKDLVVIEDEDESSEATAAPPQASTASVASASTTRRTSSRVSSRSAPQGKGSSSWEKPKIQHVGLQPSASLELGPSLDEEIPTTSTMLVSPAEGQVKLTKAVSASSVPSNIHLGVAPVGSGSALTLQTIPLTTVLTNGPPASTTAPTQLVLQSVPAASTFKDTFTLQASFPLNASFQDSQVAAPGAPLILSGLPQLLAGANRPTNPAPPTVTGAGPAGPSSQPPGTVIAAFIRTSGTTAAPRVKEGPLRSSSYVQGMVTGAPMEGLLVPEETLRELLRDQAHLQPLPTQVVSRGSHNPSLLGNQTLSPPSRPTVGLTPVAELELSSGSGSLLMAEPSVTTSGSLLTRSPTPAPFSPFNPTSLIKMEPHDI
HSF1, sequence (Q00613 whole entry): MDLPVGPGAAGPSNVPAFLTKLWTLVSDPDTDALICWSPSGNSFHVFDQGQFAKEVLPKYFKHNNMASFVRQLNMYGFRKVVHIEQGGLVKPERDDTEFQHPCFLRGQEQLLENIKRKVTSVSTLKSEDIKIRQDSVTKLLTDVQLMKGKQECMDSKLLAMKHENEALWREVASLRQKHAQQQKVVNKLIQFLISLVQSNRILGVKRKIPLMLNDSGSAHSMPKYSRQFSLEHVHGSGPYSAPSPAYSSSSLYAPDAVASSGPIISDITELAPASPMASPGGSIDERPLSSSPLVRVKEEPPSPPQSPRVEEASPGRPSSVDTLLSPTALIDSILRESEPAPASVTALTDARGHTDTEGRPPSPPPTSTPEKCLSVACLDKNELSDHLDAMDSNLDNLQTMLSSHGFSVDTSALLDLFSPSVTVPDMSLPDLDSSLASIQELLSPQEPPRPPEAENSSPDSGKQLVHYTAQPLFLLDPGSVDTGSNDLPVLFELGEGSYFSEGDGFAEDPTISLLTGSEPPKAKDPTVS
SPIB, sequence (Q01892 whole entry): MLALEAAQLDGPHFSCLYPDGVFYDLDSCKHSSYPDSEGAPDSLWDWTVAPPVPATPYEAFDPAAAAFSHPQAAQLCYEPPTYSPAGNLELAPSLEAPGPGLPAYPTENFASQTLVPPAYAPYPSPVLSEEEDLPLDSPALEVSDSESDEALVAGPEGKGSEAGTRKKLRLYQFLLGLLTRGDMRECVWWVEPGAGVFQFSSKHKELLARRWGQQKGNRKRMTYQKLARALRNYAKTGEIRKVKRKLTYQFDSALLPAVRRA
ETV5, sequence (P41161 whole entry): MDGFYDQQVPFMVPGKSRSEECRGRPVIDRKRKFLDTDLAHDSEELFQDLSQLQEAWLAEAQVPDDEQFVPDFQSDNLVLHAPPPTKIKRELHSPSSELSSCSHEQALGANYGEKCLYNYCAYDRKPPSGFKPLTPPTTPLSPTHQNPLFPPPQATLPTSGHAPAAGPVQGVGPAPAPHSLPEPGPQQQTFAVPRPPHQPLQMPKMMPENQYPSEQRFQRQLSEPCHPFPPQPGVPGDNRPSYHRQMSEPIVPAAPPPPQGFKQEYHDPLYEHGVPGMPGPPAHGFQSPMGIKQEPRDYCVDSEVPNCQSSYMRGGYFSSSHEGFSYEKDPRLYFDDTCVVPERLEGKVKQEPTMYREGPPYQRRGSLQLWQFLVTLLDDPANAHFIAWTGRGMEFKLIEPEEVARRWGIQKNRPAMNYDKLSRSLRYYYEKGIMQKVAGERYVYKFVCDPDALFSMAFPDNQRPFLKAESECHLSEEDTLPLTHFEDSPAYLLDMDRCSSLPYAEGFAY
ELF1, sequence (P32519 whole entry): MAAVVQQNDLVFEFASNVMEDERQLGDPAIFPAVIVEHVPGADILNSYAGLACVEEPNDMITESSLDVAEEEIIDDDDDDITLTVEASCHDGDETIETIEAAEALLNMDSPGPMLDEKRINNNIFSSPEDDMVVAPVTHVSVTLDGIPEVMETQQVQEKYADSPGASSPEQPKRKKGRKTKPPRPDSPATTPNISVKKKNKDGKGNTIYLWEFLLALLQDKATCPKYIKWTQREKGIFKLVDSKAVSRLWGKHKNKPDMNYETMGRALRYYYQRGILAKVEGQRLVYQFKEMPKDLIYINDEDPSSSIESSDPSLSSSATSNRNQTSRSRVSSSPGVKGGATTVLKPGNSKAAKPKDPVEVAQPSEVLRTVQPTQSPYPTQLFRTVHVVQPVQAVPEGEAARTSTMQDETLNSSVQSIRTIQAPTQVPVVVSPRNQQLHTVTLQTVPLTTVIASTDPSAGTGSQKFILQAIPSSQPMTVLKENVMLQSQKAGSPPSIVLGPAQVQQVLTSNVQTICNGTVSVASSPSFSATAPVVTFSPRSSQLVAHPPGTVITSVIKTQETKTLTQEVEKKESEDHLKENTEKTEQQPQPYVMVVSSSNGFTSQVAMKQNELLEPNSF
ETV1, sequence (P50549 whole entry): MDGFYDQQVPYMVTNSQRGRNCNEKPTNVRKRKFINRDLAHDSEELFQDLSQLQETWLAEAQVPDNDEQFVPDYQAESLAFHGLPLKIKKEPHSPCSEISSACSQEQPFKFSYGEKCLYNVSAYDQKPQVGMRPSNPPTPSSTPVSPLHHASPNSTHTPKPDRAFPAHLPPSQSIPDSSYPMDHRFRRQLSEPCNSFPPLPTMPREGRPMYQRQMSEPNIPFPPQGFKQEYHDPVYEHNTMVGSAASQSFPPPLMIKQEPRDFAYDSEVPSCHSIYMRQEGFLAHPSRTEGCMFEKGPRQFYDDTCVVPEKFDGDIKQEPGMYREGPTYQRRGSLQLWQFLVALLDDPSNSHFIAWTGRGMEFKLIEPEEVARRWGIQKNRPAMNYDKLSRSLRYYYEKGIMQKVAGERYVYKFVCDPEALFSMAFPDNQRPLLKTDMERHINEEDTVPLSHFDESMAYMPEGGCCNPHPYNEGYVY

In the case of AGGAAA, the binding signal with FLI1 was 1.32 fold enrichment (6-mer frequency, TF over GST control); with ELK1, 1.28 fold enrichment (6-mer frequency, TF over GST control); with GABPA it was 1.31 fold enrichment (6-mer frequency, TF over GST control); in the experiment with ERG, 1.62 fold enrichment (6-mer frequency, TF over GST control); with ELF1, 1.27 fold enrichment (6-mer frequency, TF over GST control); with EHF, 1.63 fold enrichment (6-mer frequency, TF over GST control). Also, the binding signal is 1.43 fold enrichment (6-mer frequency, TF over GST control) in the experiment with SPI1; 1.49 fold enrichment (6-mer frequency, TF over GST control) with SPIB; 1.34 fold enrichment (6-mer frequency, TF over GST control) with ELK3; 1.5 fold enrichment (6-mer frequency, TF over GST control) with FEV; 1.52 fold enrichment (6-mer frequency, TF over GST control) in the experiment with ETV5; 1.15 fold enrichment (6-mer frequency, TF over GST control) with HSF1. For the same sequence, the binding signal with SPIC is 1.42 fold enrichment (6-mer frequency, TF over GST control); with ELF4, 1.35 fold enrichment (6-mer frequency, TF over GST control); in the experiment with ELK4, 1.2 fold enrichment (6-mer frequency, TF over GST control); with ETV2, 1.41 fold enrichment (6-mer frequency, TF over GST control); with ELF3, 1.72 fold enrichment (6-mer frequency, TF over GST control); in the experiment with ETV1, 1.46 fold enrichment (6-mer frequency, TF over GST control).
